Bioassay records deposited in PubChem by National Center for Advancing Translational Sciences (NCATS).
Only some compounds are listed: those with a hit (about 2.5% of all), similar ones and a draw of the others.
POLB inh = inhibitors of human DNA polymerase beta | P06746 | Pol beta primer extension/strand displacement, fluorescence kinetic | Potency, µM (doses to about 114 µM), without a hit: top-dose activity change, negative = inhibition, most hits filed as inhibitors | actives 1.3% (n = 340,000) | AID 485314; also: % is scaled to controls: 0 for no effect and ±100 for the full control effect
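Curves were derived by four-parameter Hill fits of normalized qHTS data. The kinetic fluorescent primer-extension read was taken at 0 and 10 min after 50 nM substrate, following a 15 min room-temperature preincubation of 10 nM enzyme with compounds.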
Pol iota inh = blocks human DNA polymerase iota activity. actives 1% (n = 390,000). Potency, µM (titrated, usually from 115 µM), for the others: at the top dose activity, negative = inhibition, most hits filed as inhibitors. Pol iota fluorescent replication assay, 10 min
Target sequence (Q9UNA4 whole entry, looked up): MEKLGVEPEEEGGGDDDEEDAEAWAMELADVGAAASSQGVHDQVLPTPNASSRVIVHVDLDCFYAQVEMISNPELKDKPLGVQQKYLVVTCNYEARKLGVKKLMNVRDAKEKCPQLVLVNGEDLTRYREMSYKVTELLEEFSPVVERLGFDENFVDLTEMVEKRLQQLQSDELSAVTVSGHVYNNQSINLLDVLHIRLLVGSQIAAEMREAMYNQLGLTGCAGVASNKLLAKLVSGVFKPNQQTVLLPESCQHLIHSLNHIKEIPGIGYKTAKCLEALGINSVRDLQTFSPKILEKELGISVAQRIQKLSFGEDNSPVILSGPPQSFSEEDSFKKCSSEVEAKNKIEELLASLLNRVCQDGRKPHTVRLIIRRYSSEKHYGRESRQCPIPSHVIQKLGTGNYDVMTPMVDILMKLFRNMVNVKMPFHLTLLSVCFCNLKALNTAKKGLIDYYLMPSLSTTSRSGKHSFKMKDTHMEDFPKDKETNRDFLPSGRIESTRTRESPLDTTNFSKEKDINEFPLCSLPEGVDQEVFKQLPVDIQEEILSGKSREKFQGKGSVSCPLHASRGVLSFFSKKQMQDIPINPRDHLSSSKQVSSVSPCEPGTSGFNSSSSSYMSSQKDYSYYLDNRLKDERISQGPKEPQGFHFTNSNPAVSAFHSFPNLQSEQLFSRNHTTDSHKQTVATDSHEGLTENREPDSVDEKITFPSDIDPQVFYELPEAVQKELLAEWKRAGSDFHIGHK
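Fluorescent replication assay read twice, at 0 min and 10 min after adding 50 nM (final) substrate. Enzyme (10 nM) and compounds were first incubated 15 min at room temperature; enzyme-free buffer wells were negative controls.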
APEX1 inh = inhibitors of human APE1 endonuclease; recombinant APE1, TAMRA/BHQ-2 abasic DNA cleavage fluorescence; actives 0.35% (n = 350,000); Potency, µM (highest dose often 65.8 µM), for the others: at the top dose activity change, negative = inhibition, actives largely listed as inhibitors; P27695;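 also: plate controls were vehicle for no effect and reference inhibitor for full effect; nearly all actives have a fitted effect of over 55% in size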
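Activity was derived from the fluorescence gain between first and third kinetic reads (60 s intervals, ex 525/em 598 nm) after 50 nM THF-abasic TAMRA/BHQ-2 duplex was added to 0.75 nM APE1 preincubated 15 min with compound.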
L3MBTL1 block = blocks human L3MBTL1 | Q9Y468 | AlphaScreen L3MBTL1–H3K9me1 peptide binding | Potency, µM (top dose mostly 57.1 µM), for the others: at the top dose activity, negative = inhibition, hits mostly inhibitors | actives 0.66% (n = 230,000) | AID 485360; also: % is scaled to controls: 0 for no effect and ±100 for the full control effect; nearly all actives have a fitted effect of over 60% in size
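L3MBTL1 (50 nM) pre-complexed 30 min with biotinylated H3(1-15)K9me1 peptide (75 nM), then compounds added for 30 min at room temperature; AlphaScreen streptavidin donor/nickel chelate acceptor beads (10 ug/mL final) read after 30 min dark incubation.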
Pol kappa inh = DNA polymerase kappa (human) inhibition; purified Pol kappa, fluorescent DNA synthesis assay, 10 min; Potency, µM (top dose mostly 107 µM), for the others: at the highest dose activity, negative = inhibition, hits mostly inhibitors; actives 0.53% (n = 400,000); AID 588579; also: % is scaled to controls: 0 for no effect and ±100 for the full control effect
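Kinetic fluorescence readout at 0 and 10 min followed reaction start with substrate at 50 nM final. Beforehand, enzyme (10 nM Pol kappa) stood 15 min with compound at room temperature; buffer-only wells were negative controls.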
POLH inh = blocks human DNA polymerase eta activity; recombinant Pol eta, fluorescent DNA replication assay; Potency, µM (doses to about 114 µM), without a hit: at the highest dose activity change, negative = inhibition, usual class: inhibitors; actives 1.2% (n = 390,000); Q9Y253; also: % is scaled to controls: 0 for no effect and ±100 for the full control effect
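Pol eta (10 nM) was preincubated with compounds for 15 min at room temperature, after which fluorescent replication substrate (50 nM final) was added to start the reaction. Fluorescence was read kinetically at 0 and 10 min.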
Numbers without * were called inactive; ? = inconclusive; · = no result given; ! = not confirmed by another sample; [ ] = another dose, or the depositor's remark. Calls follow the shape of the dose curve; as a rule, active = well fitted curve in the direction sought with a large enough effect; inconclusive = small, poorly fitted or top-dose-only effect, or another doubt; inactive = no such curve, though single readings can be large; an effect the other way counts as inactive or inconclusive. Potency is read from the fitted curve at half-maximal effect.

SMILES	POLB inh	Pol iota inh	APEX1 inh	L3MBTL1 block	Pol kappa inh	POLH inh
COc1cccc(/C=N/Nc2ncnc3scc(-c4ccccc4)c23)c1O	5.4%	19.0%	5.8%	31.6µM*	-11.7%	-27.5%
Oc1c(CN2CCCCC2)cc(COCc2ccccc2)c2cccnc12	4.9%	95.9%	6.6%	12.6µM*	-16.1%	-12.1%
NCc1ccccc1CC(=O)N[C@@H]1C(=O)N2C(C(=O)O)=C(CSc3nnnn3CC(=O)O)CS[C@H]12	·	·	-10.4%[21 µM]	·	·	·
COc1ccc(N(CC(=O)N/N=C/c2ccco2)S(=O)(=O)c2ccccc2)cc1	8.91µM*	?	?	?	-22.1%	89.1µM*
O=C(O)CCN1C(=O)/C(=C\c2cccc(OCC(=O)Nc3ccc(Cl)cc3)c2)SC1=S	56.2µM*	?	-4.8%	-26.2%	?	0.8%
CC(C)OC(=O)CC(=O)c1sc2nc3c(cc2c1N)CN(C)CC3	39.8µM*	11.2µM*	7.5%	?	?	?
Clc1ccc2nccnc2c1	·	16.0%	·	·	13.0%	·
Cc1ccc(NC(=O)CSc2nnc3[nH]c(=O)cc(-c4ccccc4)n23)cc1Cl	39.8µM*	0.4%	·	·	-3.4%[60.1 µM]	-7.2%
CNc1nc(OC)nc(N2CCOCC2)n1	27.7%	?	-1.6%	22.3%[11.4 µM]	-10.5%	-10.2%
NC1=NC(=O)/C(=C\c2ccc(-c3ccccc3[N+](=O)[O-])o2)S1	·	20µM*	·	·	?	·
C#CCn1cc(/C=C2\NC(=O)NC2=O)c2ccccc21	35.5µM*	?	?	·	?	?
CC1CCc2c(sc3ncnc(SCC(=O)N(C)C4CCS(=O)(=O)C4)c23)C1 (configuration not stated)	·	-11.8%	-8.3%	2.1%	10.3%	-9.9%
O=S(=O)(c1ccccc1)N1N=C(c2cccs2)CC1c1ccc(F)cc1 (configuration not stated)	22.9%	?	-8.2%	34.2%	-6.6%	-19.7%
COc1cccc(/C=N/Nc2ncnc(Cl)c2N)c1O	-3.4%	12.2%	-4.3%	20µM*	-17.5%	?
CCCCNC(=O)c1sc(=S)n2c1[nH]c(=O)c1ccccc12	?	-10.0%	-3.1%	-10.4%	-15.3%	?
CC(C)[C@H](NS(=O)(=O)c1cccc(Cl)c1)C(=O)OCC(=O)NC(=O)CN1CCCC1=O	·	50.1µM*	13.4µM*	?	?	22.4µM*
Cc1ccc(-c2cc(C(=O)NC3=NCCS3)c3cc(Br)ccc3n2)o1	79.4µM*	·	0.1%	31.6µM*	·	·
CS(=O)(=O)c1ccc(C(=O)OCC(=O)NC23CC4CC(CC(C4)C2)C3)cc1[N+](=O)[O-]	1.4%	22.4µM*	0.9%	-3.5%	-6.2%	15.8µM*
O[C@@](CCN1CCCC1)(c1ccccc1)C1CCCCC1	·	·	·	·	-0.4%[12 µM]	·
CC[C@H](C)NC(=O)c1ccc(Cn2c(=S)[nH]c3c([nH]c4ccc(OC)cc43)c2=O)cc1	?	?	5.8%	?	1.5%	17.8µM*
N#C/C(=C\c1ccc(O)c(O)c1)C(=O)Nc1ccccc1	-1.5%[57.1 µM]	56.2µM*	?	-21.0%	?	12.6µM*!
O=C(Nc1nc2nccc(-c3ccccc3)n2n1)c1ccc(F)cc1	30.7%	10.2%	3.8%	-0.9%	-0.7%	-1.5%
COCCc1nn2c(=O)cc(COC(=O)c3ccc4c(c3)OCO4)nc2s1	?	-25.2%	·	·	-13.9%	-13.4%
Nc1ccc2ccc(O)cc2c1	·	?	·	·	?	50.1µM*
CC(C)c1nn2c(=O)cc(COC(=O)c3ccc(NC(=O)C4CCCCC4)cc3)nc2s1	12.1%	18.3%	·	·	-6.4%[60.1 µM]	79.4µM*
SMILES	POLB inh	Pol iota inh	APEX1 inh	L3MBTL1 block	Pol kappa inh	POLH inh
Cc1cc(OC(C)C(=O)NCC2CCC(C(=O)O)CC2)c2c(C)c(Cc3ccccc3)c(=O)oc2c1 (configuration not stated)	-36.2%	79.4µM*	-25.2%	-5.2%	-13.9%	?
COC(=O)C1=C(O)/C(=C\c2ccc(CNC(=O)C(=O)Nc3ccc(C)c(C)c3)o2)N=C1C	?	?	-7.6%	·	-25.7%	22.4µM*
Cc1ccccc1/C=C1\Oc2ccccc2C1=O	·	-19.0%	-13.5%	-4.4%	7.4%	-12.4%
CCC(CC)c1nnc(NC(=O)Cc2cccs2)s1	?	-15.5%	-4.1%	-11.9%	-17.9%	79.4µM*
O=S(=O)(NCC(O)COCc1ccco1)c1cccs1 (configuration not stated)	22.4µM*	22.4µM*	?	?	35.5µM*	20µM*
O=C(Cn1ncc2c3ccccc3n(Cc3cccc(Cl)c3)c2c1=O)NCc1cccs1	25.1µM*	?	·	·	-26.9%	-16.6%
Cc1ccc(NC(=O)CCNS(=O)(=O)c2ccc3[nH]c(=O)oc3c2)c(C)c1	?	-19.7%	-14.2%	·	-21.4%	-6.8%
CCOc1ccccc1C(=O)OCC(=O)Nc1cccc(S(=O)(=O)NC2=NCCCCC2)c1	·	4.8%	·	·	-18.9%	-13.2%
CCn1cc2nc(SCc3cc(C)ccc3C)n(Cc3ccc(C)cc3)c(=O)c2n1	-24.9%	1.8%	·	·	-22.9%	0.3%
Cc1cccc(C(=O)OCc2cc(=O)n3nc(-c4cccs4)sc3n2)c1	20µM*	89.1µM*	·	·	?	?
Cc1ccc(S(=O)(=O)Nc2ccc3cc([N+](=O)[O-])ccc3c2[N+](=O)[O-])cc1	·	?	·	·	-5.0%	79.4µM*
O=C(CCNS(=O)(=O)c1ccc2[nH]c(=O)oc2c1)NCc1ccccc1	-6.7%	-9.1%	24.0%	·	-4.4%	9.0%
CCCCn1c(=O)[nH]c(=O)c2c1nc(Cn1ncc(Cl)c(Cl)c1=O)n2CCC	50.1µM*	25.1µM*	19.7%	·	-8.2%	56.2µM*
Cc1ccc(C2=NN(C(=O)CSc3nc4ncc(Cl)cc4[nH]3)C(c3ccco3)C2)cc1 (configuration not stated)	?	42.8%	7.5%	?	-9.6%	-3.7%
CCCCCCCCCCCCCCCC[n+]1ccc(CC(O)c2c(C)[nH]c3ccccc23)c2ccccc21 (configuration not stated)	·	118.3%	·	·	64.1%	·
COc1ccc(-c2n[nH]c(C(F)(F)F)c2-c2cc3ccccc3o2)c(O)c1	0.1%	79.4µM*	-10.9%	-4.3%	-2.5%	-10.9%
CCCN(CC(=O)Nc1ccccc1C)C(=O)Cc1coc2cc(C)ccc12	39.8µM*	?	-22.4%	·	-14.6%	?
Cc1cc(=O)[nH]c(-n2[nH]c3c(c2=O)CCCC3)n1	11.3%	14.1µM*	-3.8%	-2.8%	-14.6%	-14.6%
